These results are taken from PubChem BioAssay AID1851 (National Center for Advancing Translational Sciences (NCATS), 2009).

Each structure is given as a SMILES string. About 4,000 (25%) of roughly 16,000 compounds were called active. Not shown: some 26% with an inconclusive outcome. A selection follows. Values without a mark were called inactive. The call rests on the fitted dose curve; in most records, active means well fitted curve in the direction sought with a large enough effect; inconclusive means small, poorly fitted or top-dose-only effect, or effect the other way; inactive means no such curve, though single readings can be large or run the other way.
On the % scale 0 is the no-effect control and ±100 the full control effect.

Cytochrome P450 2C9 (Homo sapiens), sequence (P11712 whole entry, looked up): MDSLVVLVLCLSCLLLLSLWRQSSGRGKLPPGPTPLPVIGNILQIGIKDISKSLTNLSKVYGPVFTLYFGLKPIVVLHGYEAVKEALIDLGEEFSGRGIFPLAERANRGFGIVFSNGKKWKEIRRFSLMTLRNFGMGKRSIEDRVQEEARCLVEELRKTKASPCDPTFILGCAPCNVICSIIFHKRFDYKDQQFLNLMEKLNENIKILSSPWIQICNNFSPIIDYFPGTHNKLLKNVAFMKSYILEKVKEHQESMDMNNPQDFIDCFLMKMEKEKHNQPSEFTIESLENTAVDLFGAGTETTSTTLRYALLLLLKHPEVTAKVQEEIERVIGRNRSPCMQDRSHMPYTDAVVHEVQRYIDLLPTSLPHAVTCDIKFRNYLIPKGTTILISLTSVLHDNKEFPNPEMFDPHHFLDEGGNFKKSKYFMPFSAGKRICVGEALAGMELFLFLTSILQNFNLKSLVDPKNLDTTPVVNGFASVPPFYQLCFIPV

The assay concerns the target Cytochrome P450 2C9 (Homo sapiens) (UniProt P11712). As to the kind of experiment: Cytochrome panel assay with activity outcomes. As to conditions: recombinant CYP, pro-luciferin dealkylation, luminescence, p450-cyp2c9; series mostly up to 57.1 µM.
The AC50 is the concentration giving half of the maximal activity seen. Turning to `COc1ccc(-c2cc(C(F)F)nc(-n3nc(C)cc3C)n2)cc1`, the AC50 was 28.2 µM (active). Regarding `Nc1nc(SCC(=O)O)[nH]c(=O)c1N`, the activity, negative = inhibition is -6.53% [at 11.4 µM].

On to `CN1CCN(c2nc(-c3ccoc3)nc3ccccc23)CC1`, for which the activity, negative = inhibition is 6.78% [at 2.29 µM]. For `C#CCN1C(C)=C(C(=O)OC)[C@@H](c2cccc([N+](=O)[O-])c2)C(C(=O)OCC)=C1C`, the half-maximal activity concentration (AC50) is 0.316 µM (active).

Turning to `O=S(=O)(O)CCCc1cccc2ccccc12`, the activity, negative = inhibition was -3.26% [at 11.4 µM].

For `COc1cc(C(=O)N2CCN(C(=O)c3ccccc3)CC2)cc(OC)c1OC`, the AC50 entry is “inactive”. As to `CCCC/C=C/C(NC(=O)c1ccccc1)c1ccccc1` (stereo not given), the concentration at half-maximal activity (AC50) was 10 µM (active). Consider `CC(=O)Nc1ccc(NC(=O)C/C(C)=N/NC(=O)C(=O)N2CCCC2)cc1`, for which the AC50 entry was “inactive”. Same read-out and setting: in the case of `Cc1[nH]nc(-c2ccc(OCc3cnn(-c4ccccc4)c3)cc2O)c1Oc1ccccc1F` it was 2 µM (active); in that of `O=C(/C=C/Nc1ccccc1)c1ccc(Oc2ncccn2)cc1`, “inactive”; in that of `COC(=O)c1[nH]c2ccc(Br)cc2c1NC(=O)CN1CCN(C2CCCCC2)CC1`, “inactive”. Consider `C/C(CCN1CCCc2nc(C)c(C)cc21)=N\O[C@@H](C)CN1CCCCc2nc(C)c(C)cc21`, for which the activity, negative = inhibition was -3.15% [at 11.4 µM]. In the case of `CCNc1ncc2nc(-c3cccs3)c(=O)n(C[C@H]3CCCO3)c2n1`, the AC50 entry was “inactive”. Same read-out and setting: in the case of `Cc1noc2ncnc(Oc3ccc4ccccc4c3)c12` it was 25.1 µM (active); in that of `Cn1cccc1C(=O)N1CCC2(CCCN(Cc3ccccc3)C2)CC1`, “inactive”; in that of `Cc1ccc(C)c(C(=O)CN2C3=NCCCN3c3ccccc32)c1`, “inactive”. On the same count and under the same terms, in the case of `CC1CC(C)CN(C(=O)CSc2nnc(CSc3ncccn3)n2C)C1` (stereo not given) it was “inactive”. Take `O=C(Nc1ccccc1C(=O)O)c1ccc2ccccc2n1`: the AC50 was 8.91 µM (active).

For the molecule `CC1=C(C(=O)O)N2C(=O)[C@@H](NC(=O)[C@@H](N)C3=CCC=CC3)[C@@H]2SC1`, the AC50 entry was “inactive”. Regarding `OC[C@@H]1O[C@@H](O)[C@H](N=Cc2ccc3c(c2)OCO3)[C@@H](O)[C@@H]1O`, the activity, negative = inhibition is 12.1% [at 11.4 µM]. As for `CCOC(=O)c1oc2ccccc2c1NC(=O)c1ccc2c(c1)OCO2`, the AC50 result was “inactive”. On to `CC(C)(C)n1nnnc1C(c1cccnc1)N(Cc1ccccc1)Cc1ccco1` (stereo not given), for which the half-maximal activity concentration (AC50) is 3.98 µM (active). As to `CCC/C=C(\CCC)C(NS(=O)(=O)c1cccs1)c1ccc(C(=O)OC)cc1` (stereo not given), the half-maximal activity concentration (AC50) is 2 µM (active).

Consider `CN(C)C(=O)c1ccc(-c2cncnc2NCCN2CCOCC2)cc1`, for which the activity, negative = inhibition is 0.0156% [at 2.29 µM]. For the molecule `O=C(O)c1ccc(C(=O)c2ccccc2)c(C(=O)O)c1`, the activity, negative = inhibition is 21.8% [at 11.4 µM]. Turning to `Nc1nc(N)nc(CCCc2nc(N)nc(N)n2)n1`, the activity, negative = inhibition is 9.16% [at 11.4 µM]. On to `O=[N+]([O-])c1cc(/C=N/N2CCN(C3c4ccccc4-c4ccccc43)CC2)ccc1Cl`, for which the AC50 entry is “inactive”. Still for that read-out and setting: to `COCCn1c(=O)c(-c2ccc(OC)cc2)nc2cnc(Oc3cccc(Cl)c3)nc21` belongs 0.631 µM (active). With `Cc1ccc2nc(-c3ccc(NC(=O)c4ccc(N)cc4)c(S(=O)(=O)O)c3)sc2c1`, the activity, negative = inhibition is -3.37% [at 11.4 µM]. For `COc1ccc([C@@H](Nc2ccccn2)c2cc(C(C)(C)C)cc(C(C)(C)C)c2O)cc1`, the AC50 is 2.51 µM (active). For `CCOC(=O)C1=C(N)n2c(s/c(=C\c3ccco3)c2=O)=C(C(=O)OCC)C1c1ccco1` (stereo not given), the AC50 was 1.26 µM (active). Turning to `Cn1c(=O)[nH]c(=O)c2c1nc(CN1CCOCC1)n2Cc1ccccc1`, the AC50 entry was “inactive”. Turning to `c1ccc2cc(NCNc3ccc4ccccc4c3)ccc2c1`, the AC50 was 3.98 µM (active).

For the molecule `NNC(=O)CCc1ccc2ccc3ccccc3c2c1`, the AC50 was 1.58 µM (active). With `N#Cc1cccc(NC(=O)N2CC3(CCN(C(=O)c4ccco4)CC3)C2)c1`, the AC50 result was “inactive”. For the molecule `Nc1nc2c(c(=O)[nH]1)CN(CCCN1CCOCC1)CN2`, the activity, negative = inhibition was 11% [at 11.4 µM].

For `Cc1cccc(C)c1NC(=O)CCN1C(=O)C2C3CCC(C3)C2C1=O` (stereo not given), the AC50 result was “inactive”. In the case of `OCCNc1nc2ccccc2[nH]1`, the AC50 entry is “inactive”. Same read-out and setting: in the case of `COc1ccc(Nc2nnc(-c3ccc(N4CCOCC4)c([N+](=O)[O-])c3)c3ccccc23)cc1` it was 3.16 µM (active). With `C[C@@H](C(=O)Nc1ccc2ccccc2c1)[C@H]1C[C@]1(C)[C@H](NC(=O)OCc1ccccc1)c1ccccc1`, the AC50 was 1.58 µM (active). The same measure, in the same setting: to `Cc1ncc2c(c1O)COP(=O)(O)OC2` belongs “inactive”; to `COc1ccc(-n2c(=O)cnc3cnc(OC)nc32)cc1`, “inactive”. Consider `CC(C)C(=O)C(C)(C)CCc1ccccn1`, for which the activity, negative = inhibition is 13.3% [at 11.4 µM].

`CCc1ccccc1OC[C@@H](O)CN[C@H]1CCCc2ccccc21`: the AC50 entry was “inactive”. `FC(F)(F)c1ccccc1-c1cc(NCc2cccnc2)ncn1`: the activity, negative = inhibition is 16.9% [at 2.29 µM]. With `COc1ccc2[nH]cc(C=O)c2c1`, the AC50 entry was “inactive”.

Regarding `CCCC1(C(=O)OC)C=C2C(=C(c3ccccc3)C(=O)C2C)CN1` (stereo not given), the concentration at half-maximal activity (AC50) was 5.01 µM (active). Still for that read-out and setting: to `CNc1ncnc2c1ncn2[C@@H]1O[C@H](CO)[C@@H](O)[C@@H]1O` belongs “inactive”; to `CCOC(=O)COc1ccc(/C=C/[N+](=O)[O-])c(OCC(=O)OCC)c1`, 7.94 µM (active).

In the case of `O=C(O)CN(CCN(CC(=O)O)CC(=O)O)CCN(CC(=O)O)CC(=O)O`, the AC50 entry is “inactive”. Same read-out and setting: to `COc1cnc(SCc2ccc(Cl)cc2)nc1Cl` belongs 22.4 µM (active). For the molecule `CC(=O)c1c(C)nc(-c2ccccc2)n1O`, the AC50 result was “inactive”. For the molecule `Cc1cc(C)n(CC(=O)N/N=C/c2ccco2)n1`, the AC50 result was “inactive”. As to `O=C(C1CCN(S(=O)(=O)c2cccc3nsnc23)CC1)N1CCc2ccccc21`, the AC50 is 10 µM (active). Same read-out and setting: in the case of `NC(=O)c1cc[n+](CC2=C(C(=O)O)N3C(=O)[C@@H](NC(=O)[C@H](c4ccccc4)S(=O)(=O)[O-])[C@@H]3SC2)cc1` it was “inactive”.

Take `CN1C(=O)C[C@H](c2ccccc2)C1=O`: the activity, negative = inhibition was -24.7% [at 25.6 µM]. `O=C(NCCNC[C@@H](O)COc1ccc(O)cc1)N1CCOCC1`: the AC50 result is “inactive”. `Cc1cc2ccccn2c1C(=O)c1ccc(Cl)cc1`: the concentration at half-maximal activity (AC50) is 11.2 µM (active).

Take `Cc1nc2cnc(N(C)C)nc2n(CCC#N)c1=O`: the AC50 result is “inactive”. Same read-out and setting: to `C/C(=N\Nc1nnc(C)c(=O)[nH]1)C(=O)O` belongs “inactive”; to `Cc1ccc2c(c1)N(CCC(=O)NCc1cccnc1)C(=O)CO2`, 14.1 µM (active); to `Nc1nc(Br)c2c(F)cccc2c1-c1ccc(Cl)cc1`, 4.47 µM (active). The same measure, in the same setting: to `Cc1cccc(C)c1NC(=O)C(c1ccccc1)N1CCC1=O` (stereo not given) belongs “inactive”.

For `Cn1c(=O)c2[nH]c(CCC(=O)O)nc2n(C)c1=O`, the activity, negative = inhibition was 24.4% [at 11.4 µM].

For the molecule `C[C@@H](C[C@H](N)C(=O)O)C(=O)O`, the activity, negative = inhibition was 0.375% [at 11.4 µM].

In the case of `O=C(Oc1ccc2c(c1)CN(Cc1ccccc1)CO2)c1ccccc1`, the activity, negative = inhibition is -0.387% [at 11.4 µM]. Take `Cc1cc(C(=O)N[C@H](c2ccccc2)[C@@]2(C)C[C@@H]2[C@@H](C)C(=O)Nc2ccc3ccccc3c2)n(C)n1`: the concentration at half-maximal activity (AC50) was 7.94 µM (active). The same measure, in the same setting: in the case of `FC(F)(F)c1cc(-c2ccco2)nc(NCc2cccs2)n1` it was 3.55 µM (active). The same measure, in the same setting: in the case of `CCn1cc(C(=O)O)c(=O)c2cc3c(cc21)OCO3` it was “inactive”. As for `COc1ccccc1N1CCN(CCN2C(=O)CC3(CCCC3)CC2=O)CC1`, the AC50 result was “inactive”. Turning to `CO/N=C\[C@@H](OC)[C@H](C)/C=C\CC(=O)OC`, the activity, negative = inhibition is -2.61% [at 11.4 µM]. On to `COc1ccccc1-c1cc(Nc2ccc(F)cc2)ncn1`, for which the activity, negative = inhibition was -2.06% [at 2.29 µM]. Same read-out and setting: to `CC(C)=CCC/C(C)=C/CO/N=C1/C[C@@H](O)[C@@H](O)[C@@H]2[C@@H]3C(=O)N(Cc4ccccc4)C(=O)[C@H]3CC[C@H]12` belongs -1.37% [at 11.4 µM].

As to `N[C@H](CCC(=O)N[C@H](CSN=O)C(=O)NCC(=O)O)C(=O)O`, the AC50 was 5.01 µM (active). For the molecule `N[C@@H](CSCc1ccc(I)cc1)C(=O)O`, the activity, negative = inhibition is 12.7% [at 11.4 µM]. Regarding `CC(C)(C)c1ccc(-c2nnc(SCC(=O)c3ccc4c(c3)OCCO4)o2)cc1`, the AC50 is 3.16 µM (active). Turning to `Cc1c(Cl)c([N+](=O)[O-])nn1Cc1ccc(C(=O)N/N=C\c2cccc(Br)c2)o1`, the AC50 is 5.62 µM (active). For the molecule `O=C(O)[C@@H]1[C@@H](C(=O)O)[C@]23C[C@@]2(C(=O)O)[C@]2(C(=O)O)CCC3=C3CCCC312`, the activity, negative = inhibition was 14% [at 11.4 µM].

On to `CCN(CC)c1ccc(NC(=O)CN2CCN(c3ccccc3F)CC2)cc1`, for which the AC50 is 11.2 µM (active). Consider `NC1=NC2(CCCCCC2)n2c(nc3ccccc32)N1`, for which the AC50 result was “inactive”. On the same count and under the same terms, to `COc1ccc(Oc2ncc3nc(CCc4ccccc4)c(=O)n(C4CC4)c3n2)cc1` belongs 12.6 µM (active); to `CC(C)CN1CC[C@@]2(CCCN(C(=O)c3cc(C(F)(F)F)cc(C(F)(F)F)c3)C2)C1`, “inactive”. The same measure, in the same setting: in the case of `O=C(CCCc1ccccc1)N1CCN(c2ccc([N+](=O)[O-])cc2)CC1` it was “inactive”; in that of `COc1cccc(N(C(=O)Cn2nnc(-c3ccc(C)cc3)n2)C(C(=O)NC(C)(C)C)c2c[nH]c3ccccc23)c1` (stereo not given), 5.01 µM (active); in that of `CCN1C(=O)CC(N2CCN(CC(=O)NC(C)C)CC2)C1=O` (stereo not given), “inactive”.

With `c1csc(CNc2nc(-c3ccoc3)nc3ccccc23)c1`, the activity, negative = inhibition is -11.2% [at 2.29 µM]. `COc1cc2c(cc1OC)CN(C(=S)Nc1ccccc1)CC2`: the AC50 is 4.47 µM (active). Same read-out and setting: to `COc1cccc(N2C(=O)C(CC(=O)Nc3ccccc3)N(C3CCCCC3)C2=O)c1` (stereo not given) belongs 8.91 µM (active). On the same count and under the same terms, in the case of `O=C(NCC1CCC(C(=O)O)CC1)OCc1ccccc1` (stereo not given) it was “inactive”; in that of `CCCc1nnc(NC(=O)CCC(=O)NCc2ccccc2OC)s1`, “inactive”.
